Assay results: ChEMBL document CHEMBL3433997, “St. Jude Leishmania screening dataset” (2016)
Where “and” joins values, the source holds several entries; their conditions need not be identical. Identical values can stand only once.

Experiments:
Format in all cases: functional
[1] = biological target: Solute carrier family 2, facilitated glucose transporter member 1 (Homo sapiens) (UniProt P11166); test: ST_JUDE_LEISH: Cytotoxicity at 2uM final concentration against transgenic Leishmania Mexicana promastigotes LmGLUT1 that are glucose transport deficient and complemented with the human glucose transporter GLUT1. Activity is measured by DNA content using SYBR green in vitro
[2] = biological target: Hexose transporter 1 (Plasmodium falciparum) (UniProt O97467); test: ST_JUDE_LEISH: Cytotoxicity at 2uM final concentration against transgenic Leishmania Mexicana promastigotes LmPfHT that are glucose transport deficient and complemented with the Plasmodium falciparum hexose transporter. Activity is measured by DNA content using SYBR green in vitro
[3] = biological target: Glucose transporter (Leishmania mexicana) (UniProt O61059); test: ST_JUDE_LEISH: Cytotoxicity at 2uM final concentration against transgenic Leishmania Mexicana promastigotes LmGT2 that are glucose transport deficient and complemented with the L. Mexicana glucose transporter 2. Activity is measured by DNA content using SYBR green in vitro

Sequence of Solute carrier family 2, facilitated glucose transporter member 1 (Homo sapiens) (P11166 whole entry): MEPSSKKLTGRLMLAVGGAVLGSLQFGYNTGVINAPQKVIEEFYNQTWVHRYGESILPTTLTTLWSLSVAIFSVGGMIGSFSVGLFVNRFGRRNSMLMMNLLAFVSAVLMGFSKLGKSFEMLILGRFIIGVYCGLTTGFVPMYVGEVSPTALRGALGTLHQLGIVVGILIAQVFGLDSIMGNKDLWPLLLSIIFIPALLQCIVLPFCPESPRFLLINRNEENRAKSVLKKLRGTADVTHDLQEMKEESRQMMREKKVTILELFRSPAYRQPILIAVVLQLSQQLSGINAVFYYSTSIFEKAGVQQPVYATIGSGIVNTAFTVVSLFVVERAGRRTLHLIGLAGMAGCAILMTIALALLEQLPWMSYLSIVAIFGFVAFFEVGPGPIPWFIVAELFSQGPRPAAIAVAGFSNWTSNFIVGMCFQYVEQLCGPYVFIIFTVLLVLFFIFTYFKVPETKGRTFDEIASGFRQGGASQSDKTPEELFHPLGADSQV

| Structure (SMILES) | inhibition [1] | inhibition [2] | inhibition [3] |
| --- | --- | --- | --- |
| Cc1cccc2nc(-c3ccc(-c4ccc(CNCCNC(=O)c5ccnn5C)cc4)cc3)[nH]c12 | -0.55% | 1.46% | -2.49% |
| CCCc1ccc(NC(=O)c2cccc(CN3CCCN(Cc4cccc(O)c4)CC3)c2)cc1 | -0.09% | 2.34% | 0.71% |
| COc1ccccc1N1CCN(C(C(=O)NCc2ccc(C)cc2)c2ccc(C)cc2)CC1 (stereo not drawn) | -0.68% | -0.64% | -2.75% |
| Cc1cccc2nc(-c3ccc(-c4ccc(CNCc5cccc(N)c5)cc4)s3)[nH]c12 | 4.29% | 1.98% | 2.76% |
| COc1ccc(Cl)cc1N1CCN(CCCNC(=O)c2ccc(-c3nc4cc(Cl)c(F)cc4[nH]3)c(F)c2)CC1 | 6.94% | 2.24% | 4.99% |
| O=C(Nc1ccc(OC2CCN(Cc3ccsc3)C2)c(Cl)c1)c1ccc(F)cc1 (stereo not drawn) | 0.29% | 0.51% | 0.32% |
| Cc1cc(Nc2cccc(C(F)(F)F)c2)nc(Nc2cccc(C(F)(F)F)c2)n1 | 4.73% | 4.81% | -0.49% |
| COc1cc(Br)ccc1N1CCN(CCCCNC(=O)c2ccc(NC(=O)c3ccc(Cl)cc3)cc2)CC1 | 2.1% | 2.33% | 1.5% |
| CCOc1ccc(C(=O)N2CCOC(CCN3CCC4(CCc5ccccc54)CC3)(c3ccc(Cl)c(Cl)c3)C2)cc1 (stereo not drawn) | 5.41% | 5.56% | 5.12% |
| Cc1[nH]cnc1Cc1ccc2c(c1O)c1ccccc1n2C | 2.71% | -0.2% | -0.18% |
| CN(Cc1cnc2nc(N)nc(N)c2n1)c1ccc(C(=O)N[C@@H](CCC(=O)O)C(=O)O)cc1 | 3.29% and 4.83% and 0.58% | 2.33% and 2.91% and 0.06% | -0.37% and 1.34% and 3.42% |
| CCCN(CCC)C(=O)c1cc(C(=O)N[C@@H](Cc2ccccc2)[C@H](O)CNCc2cccc(OC)c2)cc(N2CCCCS2(=O)=O)c1 | 4.58% | 5.76% | 5.14% |
| CCN(CCC1(c2ccc(Cl)c(Cl)c2)CN(C(=O)c2cc(OC)c(OC)c(OC)c2)CCO1)C1CC2c3ccccc3CC21 (stereo not drawn) | -0.68% | 1.17% | -0.3% |
| Cc1cc(CN2C(=O)C(c3ccccc3)(c3ccccc3)N=C2N)c(C(F)(F)F)o1 | 6.61% | 9.85% | 6.9% |
| O=C(/C=C/c1ccc(Cl)c(Cl)c1)NCCCCCN1CCC(NC(=O)c2ccc3ccccc3c2)CC1 | 0.51% | 0.83% | 1.46% |
| O=C(NC1CCN(Cc2ccccc2)CC1)c1ccc(-c2nc3cc(F)c(F)cc3[nH]2)s1 | 3.16% | 3.84% | 5.72% |
| O=C(NOCc1ccccc1)c1cc(Cl)ccc1O | 2.44% | 3.78% | 2.15% |
| COC(=O)Nc1cc(C(F)(F)F)ccc1N1CCC(CNS(=O)(=O)c2ccc(OC)cc2)CC1 | 7.63% | 4.92% | 6.14% |
| CCn1ncc2c(N3CCCC3=O)cc(C(=O)N[C@@H](Cc3ccccc3)[C@H](O)CNC(C)(C)c3cccc(OC)c3)cc21 | 2.35% | -0.95% | 0.04% |
| CCc1cn2c3c(cc(C(=O)N[C@@H](Cc4cc(F)cc(F)c4)[C@H](O)CNC4CC4)cc13)N(C)S(=O)(=O)CC2 | 3.44% | 2.48% | 3.48% |
| CC(C)CN(Cc1c(O)ccc2[nH]c(-c3ccc(F)cc3F)nc12)CC(C)C | 11.1% | 10.8% | 5.69% |
| Oc1ccccc1N1CCN(c2ccc(-c3nc4ccccc4[nH]3)cn2)CC1 | 2.48% | 1.99% | 0.57% |
| CN(C)c1ccc(/C=C2\S/C(=N\c3ccccc3)N(c3ccccc3)C2=O)cc1[N+](=O)[O-] | 2.12% | 1.07% | -0.79% |
| COCCCC1C(=O)OC2CCCC21 (stereo not drawn) | 0.19% | 3.28% | 2.52% |
| CCC(Cc1cnc2nc(N)nc(N)c2n1)c1ccc(C(=O)O)cc1 (stereo not drawn) | 1.41% | 1.88% | 2.49% |
| Cc1cccc2nc(-c3cccc(-c4cccc(NC(=O)c5cnn6cccnc56)c4)c3)[nH]c12 | 5.09% | 4.22% | 1.19% |

| Structure (SMILES) | inhibition [1] | inhibition [2] | inhibition [3] |
| --- | --- | --- | --- |
| CCCNC(=O)C1Cc2c([nH]c3cc(Br)ccc23)C2(CCN(CCc3ccccc3)CC2)N1 (stereo not drawn) | 2.03% | 1.9% | 1.75% |
| C(=NNc1nc2ccccc2[nH]1)c1ccccc1OCc1ccccc1 | 4.25% | 6.99% | 3.06% |
| CC(C)(C)c1ccc(NC(=O)c2cccc(CN3CCCN(Cc4cccc(O)c4)CC3)c2)cc1 | 6.18% | 6.24% | 1.99% |
| CCCCCCCNC(=O)NCC1CCCN(CCCCCNC(=O)/C=C/c2ccc(Cl)c(Cl)c2)C1 (stereo not drawn) | 1.71% | 4.27% | 2.15% |
| CC(=O)Nc1ccccc1OCc1cc2cc(C(=O)N3CCC(N4C(=O)OCc5ccccc54)CC3)ccc2o1 | 4.21% | 2.89% | 4.49% |
| Cc1cccc2nc(-c3ccc(-c4cccc(CNCCNC(=O)c5ccnn5C)c4)s3)[nH]c12 | 3.8% | 4.31% | 3.87% |
| O=C(Nc1ccc(OC2CCN(Cc3ccc(F)cc3)C2)cc1)c1ccco1 (stereo not drawn) | 2.22% | 2.86% | 3.15% |
| Oc1ccc(CCNc2nc(NCCCOc3ccccc3-c3ccc(C(F)(F)F)cc3)nc(N3CCNCC3)n2)cc1 | -0.03% | -1.9% | -0.21% |
| CC(C)CCN(Cc1cncn1Cc1cccc(C(F)(F)F)c1)C(=O)c1ccccc1C#N | -3.54% | -0.35% | 0.86% |
| COc1ccc(Nc2cc(C)nc(NCc3ccc4c(c3)OCO4)n2)cc1 | 5.82% | 4.09% | 1.69% |
| CCCc1ccc(NC(=O)c2ccc(CN3CCCN(CC4CCCCC4)CC3)cc2)cc1 | 2.9% | 7.86% | 5.46% |
| c1ccc(C(c2ccccc2)N2CCN(C(c3cccnc3)c3nnnn3C3CCCC3)CC2)cc1 (stereo not drawn) | 4.64% | -0.82% | -1.23% |
| Cn1ccnc1CCC(=O)Nc1ccc(Cl)cc1C(=O)Nc1ccc(Cl)cc1 | 2.75% | 1.39% | 2.79% |
| CC(C)(C)c1nn(-c2ccc(Cl)cc2)c2[nH]c(=O)c(CNCc3cccs3)cc12 | 3.3% | 3.24% | 2.34% |
| COc1ccc(C2CCN(CCN3CCC(NC(=O)c4cccc(-c5ccncc5)c4)CC3)CC2)c(OC)c1 | 1.32% | 0.37% | 0.47% |
| O=C(O)c1cccnc1Sc1ccc(Cl)cc1 | -0.75% | -0.76% | -0.47% |
| CC(=O)CSC(C=Cc1ccc(N(C)C)cc1)=Nc1ccccc1 | 85.4% | 83.3% | 63.3% |
| N=C1NC(c2ccccc2)(c2ccccc2)C(=O)N1C1CCCCC1 | 3.46% | 3.28% | 1.18% |
| CCC(NC(=O)c1ccccc1NC(=O)c1ccc(C)cc1)C(=O)OC (stereo not drawn) | -0.5% | 0.91% | 0.97% |
| CS(=O)(=O)c1ccc(-c2nc(NCC3CCCCC3)cc(C(F)(F)F)n2)cc1 | -0.02% | 1.77% | 0.16% |
| CCCN1CCN(c2ccc(NS(=O)(=O)c3ccc(C(=O)Nc4ccc(Cl)cc4)cc3)cc2)CC1 | 0.49% | 0.84% | -2.28% |
| Cc1cc(N(C)C2CCN(CC3CCCCC3)C2)nc(Nc2ccc(Cl)cc2)n1 (stereo not drawn) | 7.35% | 5.97% | 4.28% |
| CN(C)c1cccc(-c2cnc3ccc(NCc4cccc(Cl)c4)nn23)c1 | 1.27% | 2.01% | 1.77% |
| COc1ccc(CC(=O)NC(CCCN2CCC3(CC2)OCc2ccccc23)c2ccc(Cl)c(Cl)c2)cc1 (stereo not drawn) | 1.2% | 2.18% | -0.29% |
| Cc1cc(N2CCCC2)nc(Nc2ccc(NC(=O)C(C)C)cc2)n1 | 5.62% | 2.73% | -6.48% |
